From PubChem BioAssay (NCATS)
Inconclusive results are not listed. Calls of active or inactive are those of the source. Calls follow the shape of the dose curve; as a rule, active = well fitted curve in the direction sought with a large enough effect; inconclusive = small, poorly fitted or top-dose-only effect, or another doubt; inactive = no such curve, though single readings can be large; an effect the other way counts as inactive or inconclusive. Where a SMILES comes first, the peptide text is derived from it. The star is where a group is joined. Hexanoyl = CCCCCC(=O)*

What was measured:
[1] = biological target: Glutathione peroxidase 1 (Homo sapiens) (UniProt P07203); test: Primary qHTS Assay for Inhibitors of Recombinant Selenoprotein Glutathione Peroxidase 1 (GPX1) (AID 1845191); also: nearly all actives have a fitted effect of over 65% in size
Procedure, shortened: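 GPX1 10 nM, GR 100 nM, GSH 1 mM, NADPH 0.5 mM, CHP 0.5 mM (final). 30-min cpd preincubation, RT. Ex340/Em450 read t=0, t=15 min.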

[2] = biological target: Phospholipid hydroperoxide glutathione peroxidase GPX4 (Homo sapiens) (UniProt P36969); test: Primary qHTS Assay for Inhibitors of Recombinant Selenoprotein Glutathione Peroxidase 4 (GPX4) (AID 1845192); also: nearly all actives have a fitted effect of over 65% in size
Procedure, shortened: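 qHTS, GR-coupled: GPX4 200 nM + cpd 30 min RT → GSH 1 mM, NADPH 0.5 mM, GR 100 nM → CHP 0.5 mM start; fluor 340/450 at t0 and t15 min; no-enzyme wells as control.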

[3] = biological target: Luciferin 4-monooxygenase (Photinus pyralis) (UniProt P08659); test: Primary firefly luciferase (FLuc) qHTS assay for identification of artifact compounds. (AID 1845220); also: nearly all actives have a fitted effect of over 60% in size
Procedure, shortened: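 Reaction readout was CCD-imaged luminescence, taken 5 min after adding 10 nM purified firefly enzyme to compound-treated wells holding 10 uM luciferin and ATP in pH 7.6 buffer.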

[4] = Primary fluorescence-based thiol-reactive (MSTI) qHTS assay for identification of artifact compounds. (AID 1845221); also: nearly all actives have a fitted effect of over 65% in size; also: potency is read from the fitted curve at half-maximal effect
Procedure, shortened: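 First, 4 uM MSTI in 2% DMSO/PBS pH 7.4 was dispensed; next, compounds were added; then plates sat 1 h at room temperature without light. Finally, emission at 598 nm was recorded.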

Measured: Potency

Phospholipid hydroperoxide glutathione peroxidase GPX4 (Homo sapiens), sequence (P36969 whole entry, looked up): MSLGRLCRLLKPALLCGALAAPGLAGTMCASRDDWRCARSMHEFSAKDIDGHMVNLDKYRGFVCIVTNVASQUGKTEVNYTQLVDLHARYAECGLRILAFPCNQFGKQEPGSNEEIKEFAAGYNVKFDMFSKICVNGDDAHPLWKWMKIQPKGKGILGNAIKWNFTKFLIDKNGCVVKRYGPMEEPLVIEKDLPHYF
Glutathione peroxidase 1 (Homo sapiens), sequence (P07203 whole entry, looked up): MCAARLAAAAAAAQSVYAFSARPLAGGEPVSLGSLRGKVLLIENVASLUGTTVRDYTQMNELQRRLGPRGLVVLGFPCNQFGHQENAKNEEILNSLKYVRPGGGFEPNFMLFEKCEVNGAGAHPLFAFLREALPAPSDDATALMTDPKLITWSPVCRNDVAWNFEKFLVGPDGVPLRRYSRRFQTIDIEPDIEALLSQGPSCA

C/C=C(\C)C1C(C)=CC2CCC(OS(=O)(=O)O)C(C)C2C1/C=C/C=C/C(=O)O (stereo unspecified)
inactive: [1] | [2] | [3]

Cc1occc(=O)c1O[C@@H]1O[C@H](CO)[C@@H](O)[C@H](O)[C@H]1O
inactive: [1] | [2] | [3] | [4]

COc1ccc(O[C@@H]2O[C@H](CO)[C@@H](O)[C@H](O)[C@H]2O)cc1OC
inactive: [1] | [2] | [3]

O=C(Nc1cc(-c2ccccc2)nn1-c1ccccc1F)c1ccc([N+](=O)[O-])cc1
inactive: [1] | [2] | [3]

CC1=C2C[C@@]3(C)[C@@H](CCC[C@@H]3C)C[C@@]2(O)OC1=O
inactive: [1] | [2] | [3]

C/C(=C\C(=O)C[C@@]12C(=O)O[C@]3(C)CC[C@H]1C[C@H]23)C(N)=O
inactive: [1] | [2] | [3]

CCCN(CCN1CCN(c2ccccc2OC)CC1)C1CCc2ncsc2C1 (stereo unspecified)
inactive: [1] | [2] | [3] | [4]

CC(=O)N[C@H](Cc1c[nH]c2ccccc12)C(=O)OCc1cc(C(F)(F)F)cc(C(F)(F)F)c1
inactive: [1] | [2] | [3] | [4]

CC(C)C1(O)C=C2C(=O)CC3C(C)(C(=O)O)CCCC3(C)C2CC1 (stereo unspecified)
inactive: [1] | [2] | [3] | [4]

O=C(O)c1cc(O[C@@H]2O[C@H](CO)[C@@H](O)[C@H](O)[C@H]2O)ccc1O
inactive: [1] | [2] | [3]

O=C(Cc1ccccc1)OC[C@H]1O[C@H](O[C@H]2O[C@H](CO)[C@@H](O)[C@H](O)[C@H]2O)[C@H](O)[C@@H](O)[C@@H]1O
inactive: [1] | [2] | [3]

CC(=O)c1ccc(O[C@@H]2OC[C@@H](O)[C@H](O)[C@H]2O[C@]2(CO)O[C@H](CO)[C@@H](O)[C@@H]2O)c(O)c1
inactive: [1] | [2] | [3]

C/C(=C\C(=O)C(C)C1CCC2C3=C(CCC21C)C1(C)CCC(=O)C(C)(C)C1(O)CC3)C(C)(C)O (stereo unspecified)
inactive: [1] | [2] | [3]

CC1(C)CCC2(C(=O)O)CCC3(C)C(=CCC4C5(C)CCC(O)C(C)(CO)C5C(O)CC43C)C2C1 (stereo unspecified)
inactive: [1] | [2] | [3]

COC1OC(O)C2(CCC3(O2)C(C)CC2OC(=O)C4(C)CCCC3(C)C24)C1O (stereo unspecified)
inactive: [1] | [2] | [3]

CC/C=C/C(O)C(O)C1=C(C)C(=O)C2(O1)C(=O)NC(OC)(C(=O)c1ccccc1)C2O (stereo unspecified)
inactive: [1] | [2] | [3]

C[C@@H]1C[C@H]2OC(=O)[C@@]3(C)CCC[C@](C)(C23)[C@@]1(O)CCC1=CC(=O)OC1O (stereo partly specified)
active: [4] 3.29 µM
inactive: [1] | [2] | [3]

CC(=O)OC1C(C)C2C(OC3OC(CO)C(O)C(O)C3O)OC=C(C(=O)O)C2C1OC(=O)c1ccccc1 (stereo unspecified)
inactive: [1] | [2] | [3]

CCCCCC(=O)N1CCC[C@H]1C(=O)N[C@@H](Cc1ccc(O)cc1)C(=O)OC (Hexanoyl-Pro-Tyr-OMe)
inactive: [1] | [2] | [3] | [4]

COC(=O)[C@]1(Cc2ccc(O)c(CC=C(C)C)c2)OC(=O)C(O)=C1c1ccc(O)cc1
inactive: [1] | [2] | [3]

C/C1=C\CC[C@]2(C)O[C@H]2C(=O)c2c(C)coc2C1
inactive: [1] | [2] | [3]

C=C(CO)C(=O)O[C@H]1C[C@@]23O[C@@H]2CC/C(=C/[C@H]2OC(=O)C(=C)[C@H]12)CO[C@H]3O
inactive: [1] | [2] | [3]

O=C(O[C@H]1[C@H](Oc2ccc(O)cc2CO)O[C@H](CO)[C@@H](O)[C@@H]1O)c1ccccc1
inactive: [1] | [2] | [3]

COC(=O)C1=COC(OC2OC(CO)C(O)C(O)C2O)C2C(C)CC(=O)C12O (stereo unspecified)
inactive: [1] | [2] | [3]

OC[C@@]1(O)CO[C@H](OC[C@H]2O[C@@H](OC(CCCCc3ccc(O)cc3)CCc3ccc(O)cc3)[C@H](O[C@H]3OC[C@](O)(CO)[C@H]3O)[C@@H](O)[C@@H]2O)[C@@H]1O (stereo partly specified)
inactive: [1] | [2] | [3]

C=CC(C)(O)CC/C=C(\C)C(=O)O[C@@H]1[C@@H](O)[C@H](OC(C)(C=C)CC/C=C(\C)C(=O)O)O[C@H](CO)[C@H]1OC(=O)/C(C)=C/CCC(C)(O)C=C (stereo partly specified)
inactive: [1] | [2] | [3]

CC(=O)OC1(C)CC(O)C2(O)C=COC(OC3OC(CO)C(O)C(O)C3O)C12 (stereo unspecified)
inactive: [1] | [2] | [3] | [4]

C[C@@H](CC[C@@H]1[C@@]2(C)CCCC(C)(C)C2CC[C@@]1(C)O)CC(=O)O (stereo partly specified)
inactive: [1] | [2] | [3] | [4]

CC(=O)O[C@H]1C[C@@]2(C)[C@@H](CC[C@H]3[C@@]4(C)C=CC(=O)[C@@H](C)[C@@H]4[C@H](OC(C)=O)C(=O)[C@@]32C)/C1=C(\CCC=C(C)C)C(=O)O
inactive: [1] | [2] | [3] | [4]
